Shown are actives, neighbours in structure and some others; about 1.7% of the full set was active somewhere.
LYP inh 2: PTPN22 phosphatase inhibitors, primary screen, biochemical, DiFMUP fluorescence, 2 µM. inhibition, % at 2 µM. actives 0.21% (n = 96,000). recombinant LYP catalytic domain. Tyrosine-protein phosphatase non-receptor type 22 (Homo sapiens), Q9Y2R2;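 active means inhibition at 2 µM at or above a set limit, the screen mean plus 3 SD, cut at about 24% in these data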;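 further: 0% = DMSO with enzyme and 100% = enzyme fully blocked by orthovanadate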
FAK blocker: FAK kinase inhibitors, primary screen, biochemical; biochemical FAK kinase activity assay; actives 0.84% (n = 97,000); Focal adhesion kinase 1 (Homo sapiens), Q05397; inhibition, %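 (tested at 7 µM)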;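 further: 0% = DMSO and 100% = reference compound high control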
PTPN22 act: LYP phosphatase activators, primary screen, biochemical, DiFMUP fluorescence, 2 µM; Tyrosine-protein phosphatase non-receptor type 22 (Homo sapiens), Q9Y2R2; recombinant LYP; 0 = plate median, 100 = signal doubled; activation, % at 2 µM; actives 0.11% (n = 96,000); AID 697, 2007;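 active means activation at 2 µM above a set limit, the mean plus 5 SD, cut at about 37% in these data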
Plk1 PBD FP: Plk1 polo box domain binding inhibitors, primary screen, biochemical, fluorescence polarization. Plk1 PBD phosphopeptide binding. inhibition, %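 (tested at about 20 µM)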. actives 0.13% (n = 97,000). Serine/threonine-protein kinase PLK1 (Homo sapiens), P53350; in the data active means inhibition above about 34%, passing the limit was not always enough
PLK1 kinase inh: human PLK1 kinase inhibitors, primary screen, biochemical, TR-FRET; Serine/threonine-protein kinase PLK1 (Homo sapiens), P53350; recombinant PLK1 kinase, TR-FRET peptide phosphorylation; inhibition, % at 10 µM; actives 0.53% (n = 97,000); AID 619, 2007;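 active means inhibition of 50% or more in the single-concentration screen; inactive means inhibition below 50%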;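 further: 0% = DMSO max control and 100% = H-89 dihydrochloride min control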
EphB4 ephrin blk: EphB4-ephrin-B2 interaction antagonists, primary screen, biochemical, TNYL-RAW peptide probe, fluorescence polarization. Ephrin type-B receptor 4 (Homo sapiens), P54760. EphB4 LBD / TNYL-RAW-Alexa532 peptide. inhibition, % at 7 µM. actives 0.15% (n = 97,000);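 active means inhibition above the screen-wide mean inhibition plus 3 SD, cut at about 15% in these data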;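 further: 0% = DMSO wells and 100% = excess unlabeled TNYL-RAW peptide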
FAK inh conf: FAK kinase inhibitors, retest, confirmation, biochemical. shares compounds with FAK blocker. FAK kinase biochemical inhibition assay. inhibition, % at 7 µM. actives 28% (n = 750). AID 794, 2007
* = called active by the depositor; i = inactive; x = not tested or not shown. Unless noted, no stated cut-off is given here; in the data, active means inhibition above about 19%; inactive means the rest.

SMILES	LYP inh 2	FAK blocker	PTPN22 act	Plk1 PBD FP	PLK1 kinase inh	EphB4 ephrin blk	FAK inh conf
COc1cccc(CNC(=O)C(=O)NCC2CCCO2)c1 (centres undefined)	-4	-1	5	-13	2	4	x
COc1cccc(-c2csc(N3CCN(C(=O)NC45CC6CC(CC(C6)C4)C5)CC3)n2)c1	1	2	-2	-7	-7	4	x
CCOc1ccc(-c2nnc3sc(COc4ccc(Cl)cc4)nn23)cc1	1	21*	-2	-3	-3	-6	9
Cn1c(SCC(=O)N2CCCCC2)nc2c([nH]c3ccccc32)c1=O	-12	24*	8	6	-10	1	2
O=C(Cc1cccs1)Nc1ccc(S(=O)(=O)N2CCCCC2)cc1	17	23*	-14	7	-6	-7	9
COc1ccc(-c2nn3c(-c4ccc(F)cc4)nnc3s2)cc1	-1	36*	-1	13	-2	13	9
O=C(CC1Sc2ccccc2NC1=O)OC(C(=O)NCCc1ccccc1)c1cccnc1 (centres undefined)	3	33*	-6	i	-4	-5	2
CCc1cc(=O)oc2cc(C)c(CN3CCCC3)c(O)c12	9	29*	-11	29	17	-6	2
CCN(CC)CCOc1nc(C)nc2c1oc1ccccc12	-9	-3	9	-14	4	4	x
COCCNC(=O)C(OC(=O)CC1Sc2ccccc2NC1=O)c1ccncc1 (centres undefined)	-1	-1	-3	23	-4	-8	x
O=c1c2ccccc2nc(N2CCN(c3ccccc3)CC2)n1Cc1ccccc1	-2	2	-2	2	-9	-10	x
CCC(C)NS(=O)(=O)c1ccc(NS(=O)(=O)c2ccc(F)cc2)cc1 (centres undefined)	14	-4	-11	7	-2	9	x
COc1ccc(NS(=O)(=O)c2ccc(OCC(=O)N3CCOCC3)cc2)cc1	-2	2	-1	-5	-2	-4	x
CCCc1nc2n[nH]c(N)c2c2c1CCCC2	-9	21*	9	0	45	1	10
CNS(=O)(=O)c1cccc(C(=O)OCc2cc(Cl)cc3c2OCOC3)c1	-2	0	3	14	2	6	x
O=C(Nc1cccc(-c2cc3ccccc3oc2=O)c1)c1ccc(Br)o1	-4	3	4	-30	-6	-1	x
CCc1nc(SCC(=O)NNC(=O)C(C)C)c2ccccc2n1	x	42*	x	18	-9	-5	19
CC(C)CN(C(=O)c1nn(C)c(=O)c2ccccc12)c1nc2ccccc2s1	-6	-3	3	-8	1	5	x
COc1ccc(C/C(O)=C(\C#N)c2nc3ccccc3[nH]2)cc1OC	2	-12	-5	-7	-14	-6	x
CN=C1S/C(=C\c2cn(C(C)=O)nc2-c2ccccc2)C(=O)N1C	5	8	-2	-13	2	-8	x
Cc1csc(/C(=N\O)c2csc(C)n2)n1	0	0	-2	6	-8	0	x
O=C(Nc1nc2c(s1)CCCC2=O)c1cnccn1	-6	-2	5	-3	-13	-4	x
CCOC(=O)C(C(=O)N(C)C)c1ncc(C(F)(F)F)cc1Cl (centres undefined)	8	78*	-4	-23	-12	1	-3
CC(C)Cn1[nH]c2c3c(ccc2c1=O)C(=O)c1ccccc1C3=O	22	27*	-20	-8	-11	1	6
CCN1CCN(c2ccc(NC(=O)Cc3ccccc3)cc2)CC1	-5	7	0	12	-6	3	x
SMILES	LYP inh 2	FAK blocker	PTPN22 act	Plk1 PBD FP	PLK1 kinase inh	EphB4 ephrin blk	FAK inh conf
O=C(O)c1ccccc1OCCOCCOc1ccccc1C(=O)O	-4	38*	4	5	-12	1	34*
O=C(/C=C/c1c(Cl)cccc1Cl)n1cccn1	6	-1	-10	0	-7	-2	x
O=C(Nc1ccc(-c2nc3ccc(NC(=O)c4cccs4)cc3[nH]2)cc1)c1cccs1	29*	53*	-32	-11	-10	2	47*
c1ccc(CNc2ncnc3nc[nH]c23)nc1	-9	6	6	4	40	8	x
O=C(Nc1ccccc1)c1[nH]ncc1[N+](=O)[O-]	1	-1	-6	-22	-14	6	x
COc1ccc(-c2oc3ncnc(NCCN4CCOCC4)c3c2-c2ccc(OC)cc2)cc1	12	21*	-14	7	7	-5	10
O=C1c2ccccc2C(Nc2cccc(C(F)(F)F)c2)N1Cc1ccco1 (centres undefined)	-3	20*	2	1	-5	3	7
Cc1cc2nnc(SC(C)C#N)n2c2ccccc12 (centres undefined)	2	35*	-4	13	6	-1	14
COC(=O)c1sccc1-c1ccc(C(=O)Nc2cccc(Cl)c2)o1	10	26*	-8	17	-14	-3	7
COc1ccc(N2CCN(C(=O)c3ccc(OCC4CCCO4)cc3)CC2)cc1 (centres undefined)	-12	0	9	-7	-2	1	x
CC1(C)Cc2c(sc3nn[nH]c(=O)c23)CO1	0	1	-2	14	-5	-7	x
COc1ccc(-c2oc3ncnc(NCCCN4CCOCC4)c3c2-c2ccc(OC)cc2)cc1	2	34*	0	-10	11	5	9
O=C(c1ccccc1)N1CCN(c2ncnc3sc4c(c23)CCC4)CC1	6	-1	-6	6	-9	3	x
O=C(N/N=C/c1ccc2ccccc2c1)c1ccc(COc2ccc3c(c2)CCC3)o1	33*	33*	-31	-20	-11	-8	24*
O=c1[nH]nnc2sc3c(c12)CCCC3	7	27*	-6	5	-4	3	13
O=C(NC1CCCC1)c1ccc2nc(-c3ccco3)c(-c3ccco3)nc2c1	4	19*	-3	37	4	-3	3
Cn1c(SCC(=O)N2CCCCCC2)nc2c([nH]c3ccccc32)c1=O	-3	0	4	-19	-5	0	x
Cc1ccc(N2CN=c3s/c(=C\c4ccccn4)c(=O)n3C2)cc1	-1	0	0	7	-5	6	x
Cc1ccc2c(c1)cc1c(=O)[nH]ncn12	6	37*	-2	4	15	-4	12

Source: PubChem (several laboratories)
